Screening results from PubChem.
LEDGF integ inh – blocks HIV-1 LEDGF/p75-dependent DNA integration. inhibition, % at 3.7 µM. TR-FRET IN-LEDGF/p75 DNA integration, Eu/Cy5. AID 743269. 0.64% of 370,000 active;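 active = inhibition above the screen-wide mean plus 3 SD, cut at about 13% in these data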;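 note: signal is the Cy5 over europium emission ratio at 671 and 618 nm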
ABHD5 PLIN5 PPI – inhibitors of human ABHD5-perilipin-5 interaction | inhibition, % at 4 µM | Q00G26+Q8WTS1 | Split G. princeps luciferase complementation, luminescence, 4 h | AID 602281 | 0.78% of 360,000 active;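 active = inhibition above the mean inhibition across every tested compound plus 3 SD, cut at about 22% in these data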
MBD2 DNA inh – blocks human MBD2 binding to methylated DNA; TR-FRET, MBD2 binding to methylated oligonucleotide; Q9UBB5; 0.31% of 370,000 active; inhibition, % at 4.4 µM; AID 686964; in the data active = inhibition above about 13%
rCAG RNA binder – binds r(CAG) RNA repeats. 1.3% of 370,000 active. r(CAG) RNA repeat, TO-PRO-1 dye displacement fluorescence. inhibition, % at 3 µM. AID 651821;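 active = inhibition above the plate cutoff, the mean of all test compounds on that plate plus 3 SD, cut at about 35% in these data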;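 note: higher means more dye released from RNA so lower well fluorescence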
UHRF1 MBD2 ctr – UHRF1 methyl-DNA binding inhibition; inhibition, % at 4.4 µM; 0.75% of 370,000 active; AID 687016; UHRF1 binding to methylated oligo, TR-FRET; in the data active = inhibition above about 21%;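 note: UHRF1 SRA domain binding a hemimethylated CpG hairpin DNA probe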
Target sequence (Q96T88 whole entry, looked up, the tested form may be a part): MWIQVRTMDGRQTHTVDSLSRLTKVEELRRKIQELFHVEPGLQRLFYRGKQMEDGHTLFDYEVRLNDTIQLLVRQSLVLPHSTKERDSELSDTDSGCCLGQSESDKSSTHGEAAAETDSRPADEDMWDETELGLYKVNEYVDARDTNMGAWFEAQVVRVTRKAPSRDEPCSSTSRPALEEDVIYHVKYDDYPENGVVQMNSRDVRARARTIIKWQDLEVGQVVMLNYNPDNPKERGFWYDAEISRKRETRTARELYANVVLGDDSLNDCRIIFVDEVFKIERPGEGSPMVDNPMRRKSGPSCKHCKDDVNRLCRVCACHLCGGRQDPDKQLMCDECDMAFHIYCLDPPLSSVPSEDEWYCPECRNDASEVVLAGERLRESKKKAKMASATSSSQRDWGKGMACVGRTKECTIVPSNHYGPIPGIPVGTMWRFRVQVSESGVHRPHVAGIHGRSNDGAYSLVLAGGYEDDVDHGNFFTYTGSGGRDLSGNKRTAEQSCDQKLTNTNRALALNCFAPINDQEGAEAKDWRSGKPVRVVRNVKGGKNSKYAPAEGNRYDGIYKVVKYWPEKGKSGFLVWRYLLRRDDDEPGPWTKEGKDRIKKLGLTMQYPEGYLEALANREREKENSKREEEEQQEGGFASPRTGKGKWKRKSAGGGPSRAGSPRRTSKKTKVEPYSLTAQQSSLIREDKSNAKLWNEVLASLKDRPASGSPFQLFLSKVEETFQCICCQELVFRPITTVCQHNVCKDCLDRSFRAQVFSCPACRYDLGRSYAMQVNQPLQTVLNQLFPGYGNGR
PRMT1 inh – blocks human protein arginine methyltransferase 1. recombinant PRMT1, activity-based probe fluorescence polarization. inhibition, % at 2.79 µM. 1.3% of 370,000 active. AID 652257;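 active = inhibition above about 21% made by adding two undisclosed values, limit read from the data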
ABHD5 PLIN5 conf – ABHD5-PLIN5 interaction inhibition, confirmed | shares compounds with ABHD5 PLIN5 PPI | biochemical ABHD5-PLIN5 interaction, luminescence | inhibition, % at 4 µM | 67% of 2,200 active; in the data active = inhibition above about 23%
HNF4 split-luc – HNF4 split-luciferase signal hit, counter-screen; shares compounds with ABHD5 PLIN5 PPI; inhibition, % at 4 µM; HNF4 dimerization, luminescence, biochemical; 77% of 2,200 active; AID 651674;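 active = mean inhibition across replicate wells exceeding the computed hit threshold, cut at about 13% in these data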;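 note: light from luciferase halves that rejoin when HNF4 fusion proteins dimerize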
Hits are given with their value; - = inactive; . = no result given. Shown are actives, neighbours in structure and some others; about 4.1% of the full set was active somewhere.

SMILES	LEDGF integ inh	ABHD5 PLIN5 PPI	MBD2 DNA inh	rCAG RNA binder	UHRF1 MBD2 ctr	PRMT1 inh	ABHD5 PLIN5 conf	HNF4 split-luc
CCN(C(=O)c1ccco1)c1nc(CC(=O)Nc2ccc(Cl)cc2)cs1	-	-	-	-	-	-	.	.
C=C1C(=O)OC2CC1C(OC(C)=O)CC(C)=CCCC(C)=CCCC2(C)O (configuration not stated)	-	61	-	-	-	-	83	66
CC1CCN(S(=O)(=O)c2ccc(NC(=O)Cc3ccccc3)cc2)CC1	-	33	-	-	-	-	50	-
COC(=O)[C@]12C[C@H](CC(=O)NCc3cccc4ccccc34)C(=O)N(Cc3ccc(Cl)cc3Cl)C1=C[C@H](C1CCCC1)O[C@@H]2C	-	.	-	-	-	-	.	.
O=c1c2ccccc2nc2ccc(NCc3ccco3)nn12	-	31	-	-	-	-	72	80
Cc1ccc2sc(N(CCCN(C)C)C(=O)c3ccc(Br)s3)nc2c1C	-	27	-	-	-	-	-	-
O=C(COC(=O)c1cc(S(=O)(=O)N2CCCC2)ccc1O)Nc1ccc(S(=O)(=O)N2CCOCC2)cc1	-	-	-	-	-	-	.	.
CC(C)OP(=O)(O)C(C)NC(=O)OCc1ccccc1 (configuration not stated)	-	.	-	-	-	-	.	.
CC(C)C[C@H]1COc2cccc(F)c2S(=O)(=O)N1C	-	.	-	-	-	-	.	.
Cc1ccc2c(c1)C1CS(=O)(=O)N(Cc3ccccc3)C(=O)N1C2 (configuration not stated)	-	.	-	-	-	-	.	.
Cc1ccc(C(=O)c2coc3c2C(=O)C(=O)c2ccccc2-3)cc1	-	85.1	-	-	-	-	93.6	64.6
CCCCCN1CCCCC(NC(=O)c2ccccc2OC)C1=O (configuration not stated)	-	.	-	-	-	-	.	.
Oc1cccc(-c2nc3ccccc3s2)c1	-	-	-	-	-	-	.	.
Cc1cc(C)c(C)c(S(=O)(=O)N2CCSCC2)c1C	-	-	-	-	-	-	.	.
CC(=O)N1CCc2cc(S(=O)(=O)NCCC(=O)NCc3ccc(Cl)cc3)ccc21	-	.	-	-	-	-	.	.
CC(C)C(NS(=O)(=O)c1ccccc1)C(=O)OCc1cc([N+](=O)[O-])cc2c1OCOC2 (configuration not stated)	-	44.9	-	-	-	-	-	-
O=C(C=Cc1ccccc1Cl)c1ccccc1	-	36.7	-	-	-	-	88.2	70.9
COc1ccc(-c2cc(-c3ccccc3)c(C#N)c(SCC(=O)O)n2)cc1	-	-	-	-	-	-	.	.
COC(=O)C1C=CC(OC2OC(COC(C)=O)C(OC(C)=O)C(OC(C)=O)C2OC(C)=O)n2c(=O)n(-c3ccccc3)c(=O)n21 (configuration not stated)	-	26	-	-	-	-	-	72
CCC[n+]1c2ccccc2cc2ccccc21	-	71.8	-	-	-	-	94.0	83.6
COc1cccc(/C=C/C(=O)c2ccc(C)c([N+](=O)[O-])c2)c1	-	56	-	-	-	-	102	105
COC(=O)c1ccc(N2C(=O)CC(N(C)CCc3ccc(OC)c(OC)c3)C2=O)cc1 (configuration not stated)	-	-	-	-	-	-	.	.
Cc1ccc(S(=O)(=O)N2CCCCC2)cc1NC(=O)Cn1ncc(Cl)c(Cl)c1=O	-	26	-	-	-	-	23	14
C(#Cc1ccccc1)C[N+]1(CC#Cc2cccc3ccccc23)CCCC1	-	26.9	-	-	-	-	-	-
O=C(NCc1ccccc1)C(c1ccccc1F)n1c(=O)c(-c2ccco2)nc2ccccc21 (configuration not stated)	-	66.8	-	-	-	-	68.6	31.6
CCC(=O)Nc1cccc(C(=O)/C=C/c2cccs2)c1	-	33	-	-	-	-	49	37
O=[N+]([O-])c1ccc(CN2[C@H](COCc3ccccc3)C=CS2(=O)=O)cc1	-	.	-	-	-	-	.	.
COc1ccccc1NC(=O)CCCCC(=O)Nc1ccccc1OC	-	-	-	-	-	-	.	.
